Results on 82 compounds are retold here after PubChem BioAssay AID1053197 (The Scripps Research Institute Molecular Screening Center, 2014).

About 2,600 (0.7%) of roughly 370,000 compounds were called active.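 How the source made its calls: active means inhibition above a cutoff: mean of compounds within the control limits plus 3 SD of those (cut at about 17% in these data); inactive means the rest.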 The full list was thinned out, with actives kept by preference.

The target in this assay is Sialate O-acetylesterase (Homo sapiens) (UniProt Q9HAT2). The assay can be described thus: blockers of sialate O-acetylesterase activity-probe labeling – biochemical, fluorescence polarization, FP-Rh probe, 1536-well HTS, primary screen (AID 1053197).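 Further: 0% = plate median of compound wells and 100% = probe without SIAE protein.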 To be noted: SIAE FP-Rh probe binding, at 9.66 µM, stronger effect = higher value.
Sequence of Sialate O-acetylesterase (Homo sapiens) (Q9HAT2 whole entry, looked up): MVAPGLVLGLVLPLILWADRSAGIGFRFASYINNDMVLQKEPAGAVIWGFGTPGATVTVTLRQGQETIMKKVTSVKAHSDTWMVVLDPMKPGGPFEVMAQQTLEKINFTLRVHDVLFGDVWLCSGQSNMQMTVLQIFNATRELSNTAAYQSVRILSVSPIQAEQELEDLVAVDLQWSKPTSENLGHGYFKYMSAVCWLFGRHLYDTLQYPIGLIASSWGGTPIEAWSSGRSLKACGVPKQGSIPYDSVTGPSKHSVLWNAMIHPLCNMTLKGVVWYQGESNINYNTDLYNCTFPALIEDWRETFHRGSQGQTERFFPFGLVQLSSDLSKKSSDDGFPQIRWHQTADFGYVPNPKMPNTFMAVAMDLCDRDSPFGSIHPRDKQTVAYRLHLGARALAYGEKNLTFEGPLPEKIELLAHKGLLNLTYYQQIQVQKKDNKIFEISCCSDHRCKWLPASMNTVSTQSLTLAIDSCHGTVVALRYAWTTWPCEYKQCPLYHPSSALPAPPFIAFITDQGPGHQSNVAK
In general, inhibition refers to the change of the read-out against control, counted positive when it falls. In the case of `CC(=O)Nc1cccc([N+](=O)[O-])c1`, the inhibition was 19.3% (active).
With `CCOC(=O)/C(N=Nc1cc(C(=O)O)cc(C(=O)O)c1)=C(\O)CCl`, the inhibition is 21.9% (active).
Under `C=CCn1c(SCC(N)=O)nnc1-c1ccccc1OC` stands -7.56% (inactive); under `O=C(Nn1c(SCc2ccc([N+](=O)[O-])cc2)nc2ccccc2c1=O)c1ccc(F)cc1`, -45.6% (inactive).
With `O=C(NC(=O)c1ccccc1N1CCCCC1)Nc1ccc(Br)cc1`, the inhibition is 2.43% (inactive).
The figure for `Cc1ccc(O)c(NC(=O)c2cc(-c3ccco3)on2)c1` is 3.18% (inactive); for `CCOC(=O)[C@]12CCCC3=C1N(CCC3)C(=O)[C@@H](CC(=O)NCC13CC4CC(CC(C4)C1)C3)C2` it is -1.2% (inactive).
Turning to `COC(=O)[C@]12C[C@H](CC(=O)NCCc3ccccc3OC)C(=O)N(Cc3ccco3)C1=C[C@H](C(C)C)O[C@@H]2C1CC1`, the inhibition was 0.34% (inactive).
The figure for `COc1ccc(CCNC(=O)C2CCCN(S(=O)(=O)c3ccc(OC)cc3)C2)cc1` (configuration not stated) is -4.52% (inactive); for `COc1ccc(C2NC(=O)C(=O)/C2=C(\O)c2ccc(Cl)cc2)cc1OC` (configuration not stated) it is 0.15% (inactive).
With `COC(=O)CN1C(=O)C(O)=C(C(C)=O)C1c1ccc([N+](=O)[O-])cc1` (configuration not stated), the inhibition was -9.46% (inactive).
As to `S=C(NCCCc1cnc[nH]1)NCCCN(Cc1ccc(Cl)c(Cl)c1)c1ccc(Br)cn1`, the inhibition was 38.7% (active).
With `CCOc1ccc(Nc2nc(Cc3nnc(SCC(=O)c4ccc(C)cc4)o3)cs2)cc1`, the inhibition was 18.2% (active).
The figure for `Cc1ccccc1NC(=O)Cn1nnc(-c2ccccc2F)n1` is -1.96% (inactive); for `CCC(NC(=O)C1C2C=CC3(CN(Cc4ccccc4)C(=O)C13)O2)c1ccccc1` (configuration not stated) it is 0.07% (inactive); for `COC(CNC(=O)[C@H](Cc1ccccc1)NC1(C(=O)NC2CCCCC2)CCCCC1)OC` it is 8.17% (inactive).
On to `COc1ccccc1CCC(=O)NNC(=O)c1ccncc1`, for which the inhibition was -7.13% (inactive).
Under `Cc1ccc(Nc2nc(-c3ccc(O)cc3O)cs2)nc1` stands 20.7% (active).
As for `COCCN(C(=O)c1ccco1)c1nnc(-c2ccc(OC)cc2)s1`, the inhibition was -0.46% (inactive).
On to `COC(=O)C1CN(CCc2ccccc2)CCS(=O)(=O)N1Cc1cccc(Cl)c1` (configuration not stated), for which the inhibition was -0.76% (inactive).
The figure for `NNc1nc2c(Cl)cccc2s1` is 17.2% (active); for `O=C(NCc1ccco1)/C(=C\c1cccc([N+](=O)[O-])c1)NC(=O)c1ccco1` it is -0.85% (inactive); for `Oc1cc2c(cc1O)CN(C(=S)NCCc1ccc(Cl)cc1)CCC2` it is 2.67% (inactive).
The figure for `COc1ccc(C2OCC3(CO2)SC(=O)NC3=O)cc1OC` (configuration not stated) is 17.2% (active); for `Cc1ccc(Cn2cc(CN3[C@@H](C)COc4cc(Br)ccc4S3(=O)=O)nn2)cc1` it is -0.41% (inactive).
Regarding `CCC1C(=O)NCCN1C(=O)c1ccc2nc(Cc3ccc(OC)cc3)oc2c1` (configuration not stated), the inhibition was -0.21% (inactive).
In the case of `Nc1[nH]c(/C=C2/CCCCC2n2[nH]c(=O)n(-c3ccccc3)c2=O)c(Cc2ccccc2)[n+]1Cc1ccccc1` (configuration not stated), the inhibition was 10.8% (inactive).
Under `O=C(NC1CCCC1)C1CSCCS(=O)(=O)N1Cc1ccccc1` (configuration not stated) stands -3.54% (inactive); under `CCOC(=O)[C@]12CCCC=C1N(Cc1ccc(OC)cc1)C(=O)[C@@H]2CC(=O)NCc1cccs1`, 0.94% (inactive); under `COc1ccccc1OCC(=O)OCn1c(SC)nnc(C)c1=O`, -6.49% (inactive).
The figure for `CCCCC(=O)NC(c1ccc(OC)c(OC)c1)c1ccc2cccnc2c1O` (configuration not stated) is 15.1% (inactive); for `COC(=O)[C@H](C(C)C)N(CCc1cn(Cc2ccccc2)nn1)S(=O)(=O)c1ccc(F)cc1Br` it is 0.91% (inactive); for `CC(C)C(C#CC1CC1)N(Cc1ccc2c(c1)OCO2)C(N)=NC(=O)/C=C/c1cccc(C(F)(F)F)c1` (configuration not stated) it is -3.05% (inactive).
Regarding `CC(=O)Nc1ccc(S(=O)(=O)N2CCN(C3CCCCCCC3)CC2)cc1`, the inhibition was 1.94% (inactive).
Take `Cc1cc(NS(=O)(=O)c2ccc(NC(=O)CSc3nnc(-c4ccc(C(C)(C)C)cc4)n3Cc3ccco3)cc2)nc(C)n1`: the inhibition was -2.29% (inactive).
Turning to `Cc1cccc(C2C3=C(CCCC3=O)N=C3c4ccccc4C(=O)C32)c1` (configuration not stated), the inhibition is 6.75% (inactive).
Regarding `O=C(Nc1cc(F)cc(F)c1)OC1CCC12CCC(c1ccccc1)CC2` (configuration not stated), the inhibition was -17% (inactive).
The figure for `O=C(Nc1ccc(Cl)cc1)c1csc([C@@H]2O[C@H](CO)[C@H](O)[C@H](O)[C@H]2O)n1` is -0.06% (inactive); for `Cc1ccc(-c2nnc(SCC(=O)Nc3ccc(Oc4ccccc4)cc3)n2Cc2ccco2)cc1` it is -0.26% (inactive); for `COc1cc(/C=N\Nc2nc(-c3cccs3)c(NC(C)=O)s2)ccc1O` it is 18.3% (active).
For the compound `COc1ccc(-n2c(SCC(=O)NC3CCCC3)nnc2-c2ccncc2)cc1`, the inhibition was 6.27% (inactive).
Under `Cc1ccc(-n2c(SCC(=O)Nc3ccc(S(=O)(=O)Nc4nccs4)cc3)nnc2-c2cccnc2)cc1` stands -10.3% (inactive); under `Cc1c(NS(=O)(=O)c2cccc(C(=O)Nc3ccc(SC(F)F)cc3)c2)c(=O)n(-c2ccccc2)n1C`, -14% (inactive).
Consider `NS(=O)(=O)c1ccc(NC(=S)NNC(=O)c2cccs2)cc1`, for which the inhibition was 4.71% (inactive).
For `N#CCC[C@H]1CC[C@]2(CCCN(Cc3ccc(Cl)cc3)C2)O1`, the inhibition is 1.15% (inactive).
On to `CCOC(=O)C1=C(O)/C(=C/c2ccc(OCC(=O)Nc3ccc(C)cc3)cc2)N=C1C`, for which the inhibition is -21.7% (inactive).
Consider `Cc1ccc(-n2c(COc3ccccc3)nnc2SCC(=O)Nc2ccc3c(c2)OCCO3)cc1`, for which the inhibition is -2.64% (inactive).
For `CCOC(=O)C1CCN(C(=O)C(C)(C)NC(=O)Nc2ccccc2Cl)CC1`, the inhibition was -1.25% (inactive).
Under `CCc1ccc(N(CC)c2ncnc3nc[nH]c23)cc1` stands -3.78% (inactive); under `CCOC(=O)c1cccc(NC(=O)CN(C)S(=O)(=O)c2ccc(-c3cocn3)s2)c1`, 2.17% (inactive); under `COCC(=O)N[C@@H]1C[C@@H]2O[C@@H](CO)CC[C@@H]2O[C@@H]1CCc1ccc(-c2ccccc2)cc1`, 2.31% (inactive).
With `Cc1ccc(OC(=O)c2c(C)nn(-c3ccccc3)c2C)cc1`, the inhibition was 5.09% (inactive).
Take `c1csc(-c2nnc(SCc3nc4ccccc4[nH]3)o2)c1`: the inhibition is -0.76% (inactive).
In the case of `Nc1ncnc2c1ncn2[C@@H]1O[C@H](C(=O)N2CCSC2)[C@@H](O)[C@H]1O`, the inhibition was 1.67% (inactive).
As for `CC(CCN1CCC(C(O)(c2ccccc2)c2ccccc2)CC1)Oc1ccc([N+](=O)[O-])cc1Cl` (configuration not stated), the inhibition is 1.3% (inactive).
Take `O=C(CSc1nc2c(c(=O)[nH]1)CCCC2)N1CCCCC1`: the inhibition is 1.16% (inactive).
Consider `O=C(NC1CCC1)c1ccc(C#Cc2cccc(F)c2)c[n+]1[O-]`, for which the inhibition was -0.65% (inactive).
Take `CCOC(=O)[C@]12CCCC3=C1N(CCC3)C(=O)[C@@H](CC(=O)N1CCSCC1)C2`: the inhibition is -3.23% (inactive).
Turning to `c1coc(CCNc2ncnc3ccc(-c4ccc5c(c4)OCO5)cc23)c1`, the inhibition is -15.4% (inactive).
Take `NC(=O)Cn1cc(/C=N\NS(=O)(=O)c2ccccc2)c2ccccc21`: the inhibition is 10.5% (inactive).
The figure for `O=C(c1c[nH]c2ccccc12)N1CCC(Oc2cccnc2)CC1` is 7.61% (inactive); for `O=C(CCn1nnc2ccccc2c1=O)N[C@@H](Cc1c[nH]c2ccccc12)C(=O)O` it is 2.35% (inactive); for `Cc1ccc(/C=N/NC(=O)Cn2ccc(C(F)(F)F)n2)o1` it is 2.98% (inactive).
The figure for `O=C(c1cccc(C(F)(F)F)c1)N1CC[C@H]2[C@H](CCCN2Cc2cc(F)cc(F)c2)C1` is 1.24% (inactive).
With `C=CCN1C(=O)[C@@H](CC(=O)N2CCN(C(=O)OCC)CC2)[C@]2(C(=O)OCC)CCCCC/C=C/12`, the inhibition was 2.29% (inactive).
For the compound `COc1ccc(N2CCN(c3ccc([N+](=O)[O-])nc3)CC2)cc1`, the inhibition was 27.9% (active).
For the compound `Nn1c(SCC(=O)Nc2cccc3ccccc23)nnc1-c1cc(-c2ccc(F)cc2)n[nH]1`, the inhibition was -0.5% (inactive).
`O=C(NC1CCN(Cc2ccccc2)CC1)c1cc(Br)c(Br)[nH]1`: the inhibition was -7.58% (inactive).
The figure for `COc1cccc(C(=O)Nc2cc3c(cc2Br)OCCCO3)c1` is 5.12% (inactive); for `O=S(=O)(c1ccc(Br)cc1)N1CCC(c2nc3ccccc3[nH]2)CC1` it is -5.23% (inactive); for `Cc1ccc(OCC(=O)Nc2ccc(-c3nnc(-c4ccco4)o3)cc2)cc1` it is 32.9% (active).
Regarding `COCCNC(=O)Nc1ccc2nc(-c3ccco3)c(-c3ccco3)nc2c1`, the inhibition is 37.3% (active).
With `O=S1(=O)c2ccc(Br)cc2OC[C@@H](Cc2ccccc2)N1Cc1cn(Cc2ccco2)nn1`, the inhibition was -0.13% (inactive).
For the compound `CCOC(=O)C1=C(C)N=C2c3ccccc3C(=O)C2C1c1ccc(Br)cc1` (configuration not stated), the inhibition was 18% (active).
For the compound `O=C(Nc1cccc(Cl)c1)OC1CC2CC1[C@H]1CCCCN1[C@H]2Cc1ccccc1` (some centres not stated), the inhibition is -4.13% (inactive).
Take `O=C(CSc1nc2ccccc2nc1N1CCCCC1)N1CCN(S(=O)(=O)c2cccc([N+](=O)[O-])c2)CC1`: the inhibition was 1.34% (inactive).
In the case of `COCCNC(=O)c1cc2c(Br)ccc(Br)c2nc1N`, the inhibition is -3.42% (inactive).
On to `COc1ccc(-c2cc(C(=O)NC(Cc3c[nH]c4ccccc34)C(=O)O)c(C)o2)cc1OC` (configuration not stated), for which the inhibition is 17.2% (active).
Turning to `Cc1cc2ccccn2c1C(=O)c1cccc(F)c1`, the inhibition is 18.5% (active).
Take `Cc1ccccc1NC(=O)COC(=O)c1ccc(Sc2ncn[nH]2)c([N+](=O)[O-])c1`: the inhibition was 0.99% (inactive).
`O=C(NNc1c2ccccc2nc2ccccc12)c1cc2ccccc2cc1O`: the inhibition is 49.5% (active).
For the compound `CC(=O)Nc1ccc(S(=O)(=O)N2CCCC2C(=O)O)cc1` (configuration not stated), the inhibition is -4.8% (inactive).
